# Rows were chosen to be rich in hits. Some 1.6% of all compounds tested hit in one or more screens of this group.
# KCNQ2 pot: KCNQ2 (rat) channel potentiation. hit rate 0.54% among 310,000. AID 2239. CHO-K1 KCNQ2, FluxOR thallium flux fluorescence; hits give high values. B-score at 10 µM;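 active = fluorescence ratio B-score at least 3 SD of library B-scores, with initial fluorescence B-score within 3 of them, cut at about 5.3 in these data; same plate scores as AID 2156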;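 also: B-score of peak minus minimum over baseline fluorescence ratio after K+ and Tl+ stimulus; positive B-score means potentiation of KCNQ2 with more thallium influx and brighter signal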
# Target sequence (O88943 whole entry, looked up): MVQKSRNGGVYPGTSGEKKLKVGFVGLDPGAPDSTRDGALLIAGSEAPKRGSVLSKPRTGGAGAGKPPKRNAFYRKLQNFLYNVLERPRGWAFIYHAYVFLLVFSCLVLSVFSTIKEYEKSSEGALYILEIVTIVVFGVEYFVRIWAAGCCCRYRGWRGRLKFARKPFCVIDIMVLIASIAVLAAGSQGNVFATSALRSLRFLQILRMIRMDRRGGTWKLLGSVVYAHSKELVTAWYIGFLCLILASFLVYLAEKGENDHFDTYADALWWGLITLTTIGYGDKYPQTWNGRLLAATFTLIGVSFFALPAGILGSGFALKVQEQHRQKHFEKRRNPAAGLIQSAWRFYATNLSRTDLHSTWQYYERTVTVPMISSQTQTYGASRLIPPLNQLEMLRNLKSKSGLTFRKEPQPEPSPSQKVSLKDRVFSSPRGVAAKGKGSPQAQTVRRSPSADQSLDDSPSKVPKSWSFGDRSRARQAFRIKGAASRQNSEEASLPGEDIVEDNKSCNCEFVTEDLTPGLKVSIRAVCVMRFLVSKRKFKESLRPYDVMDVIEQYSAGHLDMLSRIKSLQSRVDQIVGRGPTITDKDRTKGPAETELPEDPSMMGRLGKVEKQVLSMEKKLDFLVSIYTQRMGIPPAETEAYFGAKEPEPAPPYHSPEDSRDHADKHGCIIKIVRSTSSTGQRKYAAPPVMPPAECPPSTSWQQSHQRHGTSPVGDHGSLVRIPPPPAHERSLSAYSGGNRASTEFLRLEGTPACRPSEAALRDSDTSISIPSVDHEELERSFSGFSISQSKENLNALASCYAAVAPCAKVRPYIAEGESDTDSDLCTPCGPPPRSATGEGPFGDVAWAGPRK
# KCNQ2 block: inhibitors of rat KCNQ2 potassium channel. O88943. CHO-K1 KCNQ2, FluxOR thallium flux, 20 min; hits give low values. hit rate 1.1% among 310,000. B-score at 10 µM. AID 2156;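 active = fluorescence ratio B-score at most minus 3 library SDs, with starting brightness B-score within 2 library SDs, cut at about -5.5 in these data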
# KCNQ2 inh conf: confirmation of rat KCNQ2 potassium channel inhibitors | AID 493025 | KCNQ2-expressing cells, thallium flux, inhibition; hits give low values | activity change, negative = inhibition, % at 10 µM | shares compounds with KCNQ2 block | hit rate 57% among 1,000;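 also: 0% = vehicle wells and values are ratio percent relative to vehicle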
# KCNQ1 spec: human KCNQ1 activity in KCNQ2 inhibitor specificity screen. shares compounds with KCNQ2 block. KCNQ1-expressing cells, FluxOR thallium flux fluorescence; hits give low values. activity change, negative = inhibition, % at 10 µM. hit rate 15% among 1,000;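 active = activity change at least 3 SD of negative controls below their mean in both duplicate wells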;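 also: CHO cells stably transfected with KCNQ1 and depolarized by potassium stimulus; peak minus minimum fluorescence over baseline after thallium addition; 0% = vehicle negative control and -100% = blank without thallium stimulus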
# CHO parental ctr: activity in parental CHO cells lacking KCNQ2; hit rate 14% among 1,000; activity change, % at 10 µM; shares compounds with KCNQ2 block; thallium flux counter-screen; hits give low values;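 also: 0% = vehicle negative controls with stimulus buffer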
# KCNQ2 patch conf: confirmation of rat KCNQ2 potassium channel inhibitors; shares compounds with KCNQ2 block; KCNQ2-expressing cells, automated patch clamp current; calls only at 10 µM; hit rate 49% among 550
# The depositor's hits bear a star; i = inactive; x = not tested or not shown; + = active, no number. Unless noted, no rule for the calls is given here.
SMILES,KCNQ2 pot,KCNQ2 block,KCNQ2 inh conf,KCNQ1 spec,CHO parental ctr,others
Cc1ccc(N2C(=O)CN(Cc3ccccc3)C2=S)cc1C,x,i,x,x,x,
O=C(Cc1ccc(O)cc1)N/N=C/c1cccnc1,0.01,i,x,x,x,
COc1ccc2nc(SCC(=O)NCc3ccc(S(N)(=O)=O)cc3)[nH]c2c1,1.2,i,x,x,x,
COc1ccc(C2SCC(=O)N2CC23CC4CC(CC(C4)C2)C3)cc1 (stereo not drawn),-6.9,-6.9*,-33%*,i,i,KCNQ2 patch conf=i
CC(=O)NC(Cc1cc(C)ccc1C)C(=O)N1CCN(C(=O)c2ccc([N+](=O)[O-])cc2)CC1 (stereo not drawn),0.16,i,x,x,x,
Cc1nn(C(C)C(=O)NCCCN(Cc2ccccc2)C(C)C)c(=O)c2c1sc1ccccc12 (stereo not drawn),0.8,i,x,x,x,
CSc1cccc(CN2CCC(Oc3ccc(C(=O)N4CCCCC4)cc3)CC2)c1,x,i,x,x,x,
O=C(NC(Cc1ccccc1)C(=O)N1CCCCC1)c1ccccc1 (stereo not drawn),x,i,x,x,x,
Cc1ccc(/C(N)=N/OC(=O)N2c3ccccc3Sc3ccccc32)cc1,-8.5,-8.5*,-26%*,i,i,KCNQ2 patch conf=+
COc1ccc(CNCC(O)(c2ccc(Cl)cc2)c2ccc(Cl)cc2)cc1,-7.7,-7.7*,i,i,i,
COc1ccc(-c2cc(C(=O)Nc3cccc(Cl)c3)no2)cc1,x,i,x,x,x,
CN(C(=O)Nc1ccccc1)C1CCCCC1,0.2,i,x,x,x,
Cn1c(=O)[nH]c(=O)c2c1nc1n2CC(O)CN1c1ccccc1 (stereo not drawn),x,i,x,x,x,
Cc1nnc(SC(C)C(=O)NC2CCCc3ccccc32)n1-c1ccccc1 (stereo not drawn),-6.6,-6.6*,-37%*,i,i,KCNQ2 patch conf=+
Cc1ccccc1NC1=C(C(=O)c2ccccc2)N(C)S(=O)(=O)c2ccccc21,-8.1,-8.1*,-29%*,i,i,KCNQ2 patch conf=+
Cc1nc(NC(=O)C2CC2)sc1C(=O)N1CCCCC1,1.2,i,x,x,x,
Cc1c(C(=O)N2CCOCC2)c(S(=O)(=O)N2CCN(c3ccc(Cl)cc3)CC2)c(C)n1C,0.45,i,x,x,x,
Cc1ccc(NC(=O)C(Nc2cccc(C)c2)c2ccccc2)cc1 (stereo not drawn),-7.4,-7.4*,-28%*,i,i,KCNQ2 patch conf=i
CCOC(=O)N1CCN(C(=O)c2ccccc2N(Cc2ccccc2)S(=O)(=O)c2ccccc2)CC1,x,i,x,x,x,
CC(C)(C)C(=O)Nc1ccc(S(=O)(=O)Nc2nccs2)cc1,x,i,x,x,x,
C=CCSc1nc2c(c(C3CC=CCC3)c1C#N)CCC2 (stereo not drawn),-12,-12*,-32%*,-31%*,-22%*,KCNQ2 patch conf=i
CC(C)c1ccc(S(=O)(=O)N2CCN(C(=O)Cc3ccsc3)CC2)cc1,x,i,x,x,x,
COc1ccc(CC(=O)N/N=C(\C)c2cccs2)cc1,x,i,x,x,x,
COc1ccccc1CNC(=O)C(=O)Nc1ccc(C(=O)N2CCC(C)CC2)cc1,0.25,i,x,x,x,
Cc1ccc(N2CC(C(=O)Nc3nc4ccc(S(C)(=O)=O)cc4s3)CC2=O)cc1C (stereo not drawn),x,i,x,x,x,
SMILES,KCNQ2 pot,KCNQ2 block,KCNQ2 inh conf,KCNQ1 spec,CHO parental ctr,others
COCCn1c(C)cc(C(=O)CSc2nc(C)cc(C)c2C#N)c1C,x,i,x,x,x,
Cc1cc(NS(=O)(=O)c2c(C(=O)N3CCOCC3)c(C)n(C)c2C)ccc1Br,x,i,x,x,x,
Cc1cccc2nc(-c3ccco3)oc(=O)c12,x,i,x,x,x,
Cc1ccc(S(=O)(=O)O/N=C2\CCCc3ccccc32)cc1,1.5,i,x,x,x,
O=c1oc(-c2ccccc2)nc2c1C1(CCCCC1)Cc1ccccc1-2,-8.7,-8.7*,i,i,i,
CN(C)CCCNC(=O)/C(=C\c1ccc(-c2ccc(Br)cc2)o1)NC(=O)c1ccccc1,x,i,x,x,x,
COc1ccc(NC(=O)CSc2nc(C(C)C)nc3c2c(=O)n(C)c(=O)n3C)c(OC)c1,x,i,x,x,x,
COc1cc(C(=O)NCC(c2cccs2)N2CCc3ccccc32)cc(OC)c1OC (stereo not drawn),-8.7,-8.7*,i,i,i,
CCN1/C(=C/C=C/c2sc3ccccc3[n+]2CC)Sc2ccccc21,-6.9,-6.9*,i,i,i,
CCc1ccc(OCCCC(=O)NCc2ccco2)cc1,0.58,i,x,x,x,
COc1ccccc1OCC(=O)Nc1cc(Cl)ccc1Oc1ccccc1,-10,-10*,-32%*,-35%*,-30%*,KCNQ2 patch conf=+
O=C(/C=C/c1ccc(Br)cc1)c1ccco1,x,i,x,x,x,
COc1ccc(/C=N/NC(=O)c2ccc[nH]2)cc1,-6.1,-6.1*,x,x,x,
CCOC(=O)/C(=N\Nc1cc(C(F)(F)F)ccc1Cl)N(CC)CC,-8.9,-8.9*,i,i,i,

# Screening results (PubChem BioAssay)
